Compounds with a hit are over-represented: about 4% of the library has one in this group of screens.
TIM10 inh – TIM10 yeast growth inhibition | 1.4% of 330,000 active | S. cerevisiae TIM10 strain growth, BacTiter-Glo luminescence, 24 h | inhibition, % at 10 µM;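 active means inhibition of 40% or more at the single tested concentration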;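 further: wild-type TIM10 isogenic control strain grown at permissive 25 °C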
NLRP3 yeast inh – NALP3 inhibition in yeast; Yeast reconstituted NLRP3/ASC/caspase-1, beta-gal luminescence, 24 h; inhibition, % at 10 µM; 0.39% of 330,000 active; AID 2825;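 active means inhibition of 50% or more; inactive means inhibition below 50%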;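 further: plate controls were induced DMSO wells for no effect and uninduced yeast grown without galactose for full effect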
NALP1 yeast inh – inhibitors of NALP1 inflammasome in yeast. 0.61% of 280,000 active. AID 2071. inhibition, % at 10 µM. S. cerevisiae NALP1/ASC/caspase-1 growth, X-gal OD620, 72 h; in the data active means inhibition mostly above about 24%, no sharp cut-off; inactive means mostly below about 32%
tim10-1 inh – growth inhibitors of tim10-1 mutant yeast; S. cerevisiae tim10-1 ts strain growth, BacTiter-Glo, 24 h; 2.2% of 330,000 active; inhibition, % at 20 µM;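 active means inhibition of at least 40%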;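 further: mutant grown at 25 °C; 0% = DMSO wells with yeast and 100% = wells holding no yeast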
tim23-1 inh – tim23-1 yeast growth inhibition; S. cerevisiae tim23-1 growth, BacTiter-Glo luminescence, 24 h; AID 463212; inhibition, % at 20 µM; 1.3% of 330,000 active;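 active means growth inhibition of the mutant yeast at or above 50%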;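 further: temperature-sensitive mutant grown at 25 °C; plate controls were DMSO-treated mutant yeast for no effect and medium wells lacking yeast for full effect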
tim10-1 conf – confirmation of tim10-1 mutant yeast growth inhibitors; shares compounds with tim10-1 inh; S. cerevisiae tim10-1 ts strain growth, BacTiter-Glo, 24 h; inhibition, % at 20 µM; 56% of 7,400 active;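 active means inhibition of yeast growth at or above a set limit in either of two repeat tests at 20 µM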;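 further: tim10-1 mutant grown at permissive 25 °C to find synthetic lethal compounds; 0% = DMSO yeast wells and 100% = medium wells without yeast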
tim10 confirm – TIM10 yeast growth inhibition, confirmed. inhibition, % at 10 µM. AID 463215. 63% of 4,600 active. shares compounds with TIM10 inh. S. cerevisiae tim10 strain growth, BacTiter-Glo luminescence, 24 h;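 active means inhibition of yeast growth at or above a set limit in either of two replicates at 10 µM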;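 further: this counterscreen used the strain with wild-type TIM10; 0% = yeast with DMSO and 100% = medium wells lacking yeast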
tim23-1 confirm – confirmation of tim23-1 mutant yeast growth inhibitors; shares compounds with tim23-1 inh; S. cerevisiae tim23-1 growth, BacTiter-Glo luminescence, 24 h; inhibition, % at 20 µM; 83% of 4,400 active; AID 463218;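 active means inhibition above about 39% in either of two replicate wells at 20 µM, limit read from the data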;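 further: temperature-sensitive tim23-1 mutant grown at 25 °C; 0% = DMSO wells with yeast and 100% = medium wells without yeast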
Starred values were filed as active, the others as inactive; . = no result given.

SMILES | TIM10 inh | NLRP3 yeast inh | NALP1 yeast inh | tim10-1 inh | tim23-1 inh | tim10-1 conf | tim10 confirm | tim23-1 confirm
CC(C)c1ccc(C(O)P(=O)(OC2CCCCC2)OC2CCCCC2)cc1 (stereo not given) | 34 | -31 | -6 | 44* | 58* | 26 | . | 46*
CC(C)(C)c1cc(C(=O)CCN2CCOCC2)cc(C(C)(C)C)c1O | 76* | 21 | 19 | 77* | 74* | 76* | 80* | 56*
COc1ccc(C(=O)Oc2c(CN3CCOCC3)cc(Cl)c3cccnc23)cc1 | 27 | 26 | 10 | 41* | 54* | 33* | . | 46*
CCOc1ccc(S(=O)(=O)NCC(=O)OCc2nnc(-c3ccccc3)o2)cc1 | -1 | 13 | . | -8 | 0 | . | . | .
O=C(Nc1nc2cc3c(cc2s1)OCCO3)c1ccco1 | 43* | 43 | 17 | 49* | 75* | 41* | 41* | 60*
Cc1cccc(NC(=S)N2CCCCCC2)c1C | 5 | 13 | 10 | 5 | 9 | . | . | .
Cc1cc(C(=O)NCC(c2ccco2)N(C)C)ccc1[N+](=O)[O-] (stereo not given) | 10 | 0 | 16 | 6 | 13 | . | . | .
O=S1(=O)C=C(Sc2nnc(-c3ccccc3)o2)c2ccccc21 | 91* | 5 | 13 | 94* | 57* | 92* | 91* | 85*
N/C(=N\OC(=O)CCc1ccccc1)c1ccc(Br)cc1 | 61* | 10 | -2 | 47* | 65* | 56* | 55* | 46*
CSc1ccc(/C=N/N(C)S(=O)(=O)c2ccc(C)cc2)cc1 | 3 | 42 | 8 | 4 | 12 | . | . | .
CCCN(CC(=O)Nc1ccccc1C)C(=O)COc1c(C)cccc1C | 8 | 15 | . | 35 | 27 | . | . | .
CC(=O)Nc1ccc(C(=O)N/C(=C\c2ccccc2)C(=O)Nc2cccc(C(=O)O)c2)cc1 | -18 | -6 | -3 | 0 | 8 | . | . | .
Cc1ccc2c(c1)NC(=O)[C@@]1(C)[C@@H](c3ccccc3)[C@H]3COc4ccccc4[C@@H]3N1C2=O | -3 | 15 | . | 25 | -1 | . | . | .
Nc1ncnc2c1C1(CCCCC1)Cc1ccccc1-2 | 29 | -7 | 27 | 42* | 50* | 30 | . | 27
CC(C)(C)SC(=O)C[C@@H]1NS(=O)(=O)OC2CCCCC21 (stereo not given in full) | -4 | 15 | 14 | 14 | 2 | . | . | .
CC1(C)CC(=O)C2=C(C1)NC1=C(C(=O)c3ccccc31)C2c1ccc(Cl)cc1 (stereo not given) | 40* | 16 | 27 | 50* | 52* | 36* | 22 | 46*
COc1ccc(NC(=O)c2ccccc2Oc2ccccc2)c(OC)c1 | -20 | 23 | 13 | 4 | 29 | . | . | .
CCN(CC)C(=O)Oc1ccc2oc(=O)cc(-c3cc4cccc(OC)c4o3)c2c1 | 6 | 12 | 6 | 34 | 16 | . | . | .
COc1ccc(-c2nc(-c3ccccc3)c(-c3cccs3)[nH]2)cc1OC | 34 | -24 | 14 | 41* | 55* | 34* | . | 63*
COc1ccc(N2C(=O)/C(=C\c3ccco3)N=C2SCC(=O)NC(C)C)cc1Cl | 18 | 7 | 25 | 22 | 44 | . | . | .
CCOc1cc(C(C(=O)NCC2CCCO2)N(C(=O)Cn2nnc3ccccc32)c2ccccc2OC)ccc1O (stereo not given) | 4 | 3 | 3 | 21 | 28 | . | . | .
O=C(/C=C\c1ccccc1OC(=O)c1ccccc1F)c1cc2ccccc2o1 | 48* | 21 | 28 | 55* | 59* | 34* | 23 | 50*
O=C1c2cccc(O)c2C(=O)c2c(O)cc(CO)cc21 | 39 | 24 | . | 54* | 71* | 39* | . | 84*
CCN(CC)S(=O)(=O)c1cccc(C(=O)Oc2cccc(NC(=O)c3cccs3)c2)c1 | 24 | 14 | 45 | 17 | 22 | . | . | .
Oc1c(Br)cc(Br)cc1/C=N/c1nc2c(s1)CCCC2 | 42* | 30 | . | 53* | 76* | 28 | 30 | 91*
SMILES | TIM10 inh | NLRP3 yeast inh | NALP1 yeast inh | tim10-1 inh | tim23-1 inh | tim10-1 conf | tim10 confirm | tim23-1 confirm
Cc1ccc(NC(=O)c2cc(-c3ccccc3)nn2-c2ccccc2)c(Br)c1 | 33 | 10 | 38 | 32 | 11 | . | . | .
CCCC(=O)Nn1cnc2c(c1=O)C1(CCCCC1)Cc1ccccc1-2 | 52* | -7 | 13 | 41* | 53* | 44* | 40* | 52*
CNC(=O)c1ccsc1NC(=O)c1ccc2c(c1)CCCC2 | 54* | 14 | 23 | 49* | 63* | 30* | 47* | 72*
CCCCCCCCCC[N+](C)(C)CC/C=C1/c2ccccc2Sc2ccc(Cl)cc21 | 83* | 2 | 23 | 98* | 92* | 97* | 86* | 94*
O=C(NC1=NCCS1)c1cc(-c2cccs2)nc2ccccc12 | 46* | 6 | . | 48* | 50* | 46* | 31* | 54*
Cc1ccccc1NCCC(=O)Nc1ccc(Cl)cc1 | -7 | 23 | 12 | -23 | 13 | . | . | .
CN1CCN(S(=O)(=O)c2ccc(SCCOc3ccccc3)nc2)CC1 | 49* | 15 | -11 | 48* | 57* | 52* | 49* | 46*
Cc1[nH]n(-c2ccccc2)c(=O)c1C(C[N+](=O)[O-])c1ccc(F)cc1 (stereo not given) | 48* | 31 | 109* | 60* | 83* | 41* | 12 | 64*
O=C(Nc1ccc(Cl)cc1)C(Cl)C(=O)c1ccccc1 (stereo not given) | 59* | -3 | -21 | 55* | 70* | 56* | 81* | 76*
O=C(NCCN1CCCC1)c1ccc(Cl)cc1 | 5 | 18 | -4 | 2 | 15 | . | . | .
O=C1NC(=S)S/C1=C/c1ccc(N2CCOCC2)o1 | 7 | 7 | -12 | -1 | -1 | . | . | .
COc1ccc(NC(=O)CSc2nnc3ccc(-c4ccncc4)nn23)cc1OC | -9 | 6 | 2 | -6 | 0 | . | . | .
COC1=C(C)C(O)=C(C(=O)/C=C/c2ccccc2)C(=O)C1(C)C | 18 | 13 | 14 | 44* | 57* | 21 | . | 48*
Cc1oc(-c2nc3ccccc3n2C)cc1C(=O)c1ccccc1 | 53* | 21 | -1 | 48* | 56* | 33* | -29 | 73*
Cc1noc(C)c1COc1ccc(C(=O)OCC(N)=O)cc1 | 4 | 12 | 19 | -10 | -5 | . | . | .
COc1ccc(CNC(=O)CCn2c(C)csc2=O)cc1 | -3 | -2 | . | -12 | -20 | . | . | .
CCOc1ccc(NS(=O)(=O)c2ccc(NC(=O)[C@@H]3CCCC[C@@H]3C(=O)O)cc2)cc1 | 4 | 12 | 26 | -5 | 9 | . | . | .
O=C(O)c1ccc(/C=N/NC(=O)c2ccc3c(c2)OCCO3)cc1 | 14 | 0 | 3 | -2 | 20 | . | . | .
c1ccc(-n2nnnc2NCCc2c[nH]c3ccccc23)cc1 | -3 | 8 | 15 | 15 | 6 | . | . | .
